Rows were chosen to be rich in hits. Some 1.1% of all compounds tested hit in one or more screens of this group.
LmPK inhibitor – LmPK (Leishmania mexicana) enzyme inhibition; Q27686; purified LmPK, Kinase-Glo ATP luminescence, 1 h; Potency, µM (doses to about 57.5 µM), most hits filed as inhibitors; 0.37% of 290,000 active; AID 1721
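qHTS format; LmPK 0.1 nM; substrates PEP 0.5 mM and ADP 0.1 mM. One-hour room-temperature incubation, then coupled luciferase luminescence; 0.5 nM enzyme wells mark activation.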
TbPYK inhibitor – inhibitors of Trypanosoma brucei pyruvate kinase | TbPYK enzyme, Kinase-Glo Plus ATP luminescence, 45 min | 0.12% of 410,000 active | Potency, µM (top dose mostly 76.8 µM), hits mostly inhibitors | Q57TT1; note: nearly all actives have a fitted effect of over 50% in size
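Activity of T. brucei pyruvate kinase was followed by Kinase-Glo Plus luminescence after the enzyme reacted 45 min at room temperature with 130 uM ADP (final) and substrate. Test compounds were added before ADP at multiple concentrations.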
RE007 growth inh – less growth of the S. pombe RE007 Vpr strain; S. pombe RE007 Vpr strain, BacTiter-Glo ATP luminescence, 24 h; Potency, µM (top dose mostly 92.2 µM), most hits filed as inhibitors; 0.21% of 360,000 active; active = well fitted falling curve with a large enough effect; inconclusive = small, poorly fitted or top-dose-only effect; inactive = no such curve, though single readings can be large or run the other way; note: nearly all actives have a fitted effect of over 50% in size
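Fission yeast RE007 carrying one integrated HIV-1 vpr copy, seeded at OD 0.01 in PMG+AL medium with 23 nL pinned compound. Grown 24 h at 30 degrees; viability read by BacTiter-Glo luminescence after 5 min.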
SARS PLP yeast – SARS-CoV PLP inhibition in yeast; S. cerevisiae expressing SARS-CoV PLpro, growth rescue; Potency, µM (doses to about 32.9 µM), most hits filed as activators; 0.19% of 330,000 active; calls by dose curve; note: nearly all actives have a fitted effect of over 55% in size
Giardia FBPA inh – inhibitors of Giardia lamblia fructose-1,6-bisphosphate aldolase; purified Giardia FBPA; Potency, µM (highest dose often 59.6 µM), hits mostly inhibitors; 0.71% of 290,000 active; note: nearly all actives have a fitted effect of over 55% in size
Target sequence (A8B2U2 whole entry, looked up): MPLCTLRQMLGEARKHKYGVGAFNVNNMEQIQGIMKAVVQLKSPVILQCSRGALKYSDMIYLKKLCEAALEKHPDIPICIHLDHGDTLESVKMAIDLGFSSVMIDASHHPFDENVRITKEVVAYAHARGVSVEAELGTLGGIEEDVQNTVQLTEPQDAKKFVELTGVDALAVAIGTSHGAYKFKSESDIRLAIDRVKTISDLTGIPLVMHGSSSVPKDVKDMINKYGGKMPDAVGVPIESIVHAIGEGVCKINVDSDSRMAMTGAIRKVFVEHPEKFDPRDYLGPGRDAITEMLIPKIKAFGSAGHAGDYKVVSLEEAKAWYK
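Giardia FBPA (40 nM reagent) was preincubated 10 min at RT with compound (up to 57.5 uM final), then substrate plus GAPDH/TPI/NAD/arsenate coupling system with diaphorase/resazurin was added; resorufin fluorescence (525/598 nm) was read after 20 min.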
A number is an active result; [ ] = dose if it differs, or a comment. Unless noted, calls come from the whole dose curve; as a rule, active = well fitted curve in the direction sought with a large enough effect; inconclusive = small, poorly fitted or top-dose-only effect, or another doubt; inactive = no such curve, though single readings can be large; an effect the other way counts as inactive or inconclusive.

What do the screens show for `COc1cc(-n2c(-c3ccccc3)n[nH]c2=S)c(OC)cc1Cl`?
LmPK inhibitor: inactive; TbPYK inhibitor: 3.55µM; RE007 growth inh: inactive; SARS PLP yeast: inactive; Giardia FBPA inh: inactive

What do the screens show for `Cc1ccc(OCc2n[nH]c(=S)n2C2CCCCC2)cc1`?
LmPK inhibitor: 8.9µM; TbPYK inhibitor: inconclusive; RE007 growth inh: inactive; SARS PLP yeast: inactive; Giardia FBPA inh: inactive

What do the screens show for `COc1ccc2c(c1)OC[C@H]1[C@H]2N2C(=O)CN(Cc3ccc(F)cc3)C(=O)[C@@]2(C)[C@H]1c1ccccc1`?
TbPYK inhibitor: inactive; RE007 growth inh: inactive; SARS PLP yeast: inactive

Results for O=C(NC1CC(=O)N(c2ccccc2)C1)C(c1ccccc1)c1ccccc1 (stereo unspecified) ?
TbPYK inhibitor: inactive

Results for Cc1cccc(NC(=O)C(=O)NCCc2csc(-c3ccc(C(F)(F)F)cc3)n2)c1C ?
TbPYK inhibitor: inactive

How did CCN(CC(=O)Nc1ccc(OC)cc1)C(=O)c1ccc2c(c1)NC(=O)C(C)S2 (stereo unspecified) do in these assays?
TbPYK inhibitor: 28µM; RE007 growth inh: inactive; SARS PLP yeast: inactive

Results for CC(=O)c1sc(NC(=O)c2ccccc2F)nc1C ?
LmPK inhibitor: 14µM; TbPYK inhibitor: inactive; RE007 growth inh: inactive; SARS PLP yeast: inactive; Giardia FBPA inh: inactive

Results for O=C1NN(c2ccccc2)C(=O)/C1=C\c1ccc(-c2cc([N+](=O)[O-])ccc2O)o1 ?
LmPK inhibitor: 17.8µM; TbPYK inhibitor: inconclusive; RE007 growth inh: inactive; SARS PLP yeast: inactive; Giardia FBPA inh: inactive

How did Cc1ccc(CCNC(=O)CCCn2c(=O)c3ccccc3n(Cc3ccccc3C#N)c2=O)cc1 do in these assays?
TbPYK inhibitor: inactive

Results for O=c1c2cc(F)ccc2sn1-c1ccc(F)cc1 ?
TbPYK inhibitor: 8.91µM; RE007 growth inh: 11.2µM; SARS PLP yeast: inactive

What do the screens show for `Fc1ccccc1/C=C/c1ccc2ccccc2n1`?
LmPK inhibitor: 12.6µM; TbPYK inhibitor: inconclusive; RE007 growth inh: inconclusive; SARS PLP yeast: inactive; Giardia FBPA inh: inactive

How did CNC(=O)c1nnsc1S(=O)c1ccc(Cl)cc1 (stereo unspecified) do in these assays?
LmPK inhibitor: inactive; TbPYK inhibitor: inactive; RE007 growth inh: 35.5µM; SARS PLP yeast: inactive; Giardia FBPA inh: inactive

What do the screens show for `COc1ccccc1-c1n[nH]c(=S)n1-c1ccccc1`?
LmPK inhibitor: inactive; TbPYK inhibitor: inconclusive; RE007 growth inh: inactive; SARS PLP yeast: inactive; Giardia FBPA inh: inactive

What do the screens show for `C=CCNC(=S)N/N=C(\C)c1cccc(OC)c1`?
LmPK inhibitor: inactive; TbPYK inhibitor: inactive; RE007 growth inh: inactive; SARS PLP yeast: inconclusive; Giardia FBPA inh: inactive

How did C/C(=N\NC(=O)c1ccc(C)cc1)c1c(C)[nH]n(-c2ccccc2)c1=O do in these assays?
LmPK inhibitor: inactive; TbPYK inhibitor: inactive; RE007 growth inh: inactive; SARS PLP yeast: inconclusive; Giardia FBPA inh: inactive

What do the screens show for `COc1cc(-c2n[nH]c(=S)n2-c2ccccc2C(F)(F)F)cc(OC)c1OC`?
LmPK inhibitor: 17.8µM; TbPYK inhibitor: inconclusive; RE007 growth inh: inactive; SARS PLP yeast: inactive; Giardia FBPA inh: inactive

Results for O=C(CCn1c(=S)[nH]c2ccccc2c1=O)Nc1ccc(F)cc1 ?
LmPK inhibitor: inactive; TbPYK inhibitor: inactive; RE007 growth inh: inactive; SARS PLP yeast: inactive

Results for Cc1ccc(CN2CCN(/N=C/c3ccc(C(=O)O)cc3)CC2)c(C)c1 ?
LmPK inhibitor: inactive; TbPYK inhibitor: inactive; RE007 growth inh: inactive; SARS PLP yeast: inactive; Giardia FBPA inh: inactive

What do the screens show for `CCCN1CN(Cc2ccccc2)CNC1=S`?
LmPK inhibitor: inactive; TbPYK inhibitor: inactive; RE007 growth inh: inactive; SARS PLP yeast: 11.2µM; Giardia FBPA inh: inactive

What do the screens show for `O=C(CCc1ccccc1)NNC(=O)c1ccc(NC(=O)c2ccccc2)cc1`?
LmPK inhibitor: inactive; TbPYK inhibitor: inactive; RE007 growth inh: inactive; SARS PLP yeast: inactive; Giardia FBPA inh: inactive

How did O=c1c(Cl)c(N2CCCCC2)cnn1-c1nc2ccccc2[nH]1 do in these assays?
LmPK inhibitor: 14µM; TbPYK inhibitor: inconclusive; RE007 growth inh: inactive; SARS PLP yeast: inactive; Giardia FBPA inh: inactive

Results for CCC(OC(=O)C(NC(=O)c1ccccc1)c1ccccc1)C(=O)Nc1cc(C)on1 (stereo unspecified) ?
LmPK inhibitor: inactive; TbPYK inhibitor: inactive; RE007 growth inh: inactive; SARS PLP yeast: 22.4µM; Giardia FBPA inh: inactive

What do the screens show for `COC(=O)c1cc(NS(=O)(=O)c2cc(Br)cc3c2N(C(C)=O)CC3)cc(C(=O)OC)c1`?
TbPYK inhibitor: inactive

How did CCOC(=O)N1CCN(C(=O)C2CCN(C(=O)c3ccccc3C)CC2)CC1 do in these assays?
TbPYK inhibitor: 7.9µM; RE007 growth inh: inconclusive

What do the screens show for `CCOc1ccc(-n2c(C)cc(C(=O)CCl)c2C)cc1`?
LmPK inhibitor: inactive; TbPYK inhibitor: inactive; RE007 growth inh: inconclusive; SARS PLP yeast: inactive; Giardia FBPA inh: inactive

How did Cc1sc2nc(CN3CCN(c4ccc(O)cc4)CC3)[nH]c(=O)c2c1C do in these assays?
LmPK inhibitor: 14µM; TbPYK inhibitor: inactive; RE007 growth inh: inactive; SARS PLP yeast: inactive; Giardia FBPA inh: inconclusive

Results for CCOC(=O)c1cc(CC)sc1/N=C/C1C(=O)NC(=S)NC1=O ?
LmPK inhibitor: inactive[11.5 µM]; TbPYK inhibitor: inactive; RE007 growth inh: inactive; SARS PLP yeast: inactive; Giardia FBPA inh: 17.7µM

Results for C(=C1NCCN1)c1cccc2ccccc12 ?
TbPYK inhibitor: inactive

Results for CC(C)C(=O)Nc1ccc(C(=O)NNC(=O)c2ccco2)cc1 ?
LmPK inhibitor: inactive; TbPYK inhibitor: inactive; RE007 growth inh: inactive; SARS PLP yeast: inactive; Giardia FBPA inh: inactive

What do the screens show for `COc1ccc(C2CC(c3ccc(Cl)cc3)=NN2C(=O)c2cccc([N+](=O)[O-])c2)cc1` (stereo unspecified)?
LmPK inhibitor: inactive; TbPYK inhibitor: inactive; RE007 growth inh: inactive; SARS PLP yeast: inactive; Giardia FBPA inh: inactive

What do the screens show for `CCOc1ccc(CC(=O)Nc2c(C(=O)c3ccc(F)cc3)oc3ccccc23)cc1OCC`?
TbPYK inhibitor: inactive

How did CC1=CC(=Nc2c(C)n(C)n(-c3ccccc3)c2=O)C=CC1=O do in these assays?
LmPK inhibitor: inconclusive; SARS PLP yeast: inactive; Giardia FBPA inh: 3.5µM

Results for O=C(CCNc1ccc(F)cc1)c1ccco1 ?
LmPK inhibitor: inactive; TbPYK inhibitor: inactive; RE007 growth inh: 6.3µM; SARS PLP yeast: inactive; Giardia FBPA inh: inactive

How did CN(Cc1cn(C)nc1-c1cccc(Cl)c1)C1CCOCC1 do in these assays?
LmPK inhibitor: inactive; TbPYK inhibitor: inactive; RE007 growth inh: inactive; SARS PLP yeast: inactive; Giardia FBPA inh: inactive

What do the screens show for `O=C1C=Cc2ccccc2C1=O`?
LmPK inhibitor: inactive; SARS PLP yeast: inconclusive; Giardia FBPA inh: 3.5µM

What do the screens show for `O=C(c1ccco1)N1CCN(C(=O)c2ccco2)C1=S`?
TbPYK inhibitor: inactive; RE007 growth inh: inactive

How did Cc1cc(C)cc(OCCSc2nc3ccc(NC(=O)c4ccc5c(c4)OCO5)cc3s2)c1 do in these assays?
TbPYK inhibitor: inactive
